Sm TGR block = blocks Schistosoma mansoni thioredoxin glutathione reductase; Q962Y6; purified TGR, DTNB reduction, TNB absorbance 405 nm; Potency, µM (doses to about 114 µM), usual class: inhibitors; 360,000 tested, 3% active; AID 485364; note: nearly all actives have a fitted effect of over 60% in size
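First, TGR (20 nM dispensed) and NADPH were mixed with compound. Second, a 15 min room-temperature incubation followed. Third, further NADPH and then DTNB were added to start the reaction. Finally, TNB absorbance was monitored kinetically.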
FMDV antiviral = antivirals against foot and mouth disease virus; Potency, µM (series often up to 57.9 µM), hits mostly inhibitors; FMDV antiviral cell-based qHTS; 410,000 tested, 1.2% active; calls by dose curve; tested in HEK293T cells; note: read-out not given here; nearly all actives have a fitted effect of over 45% in size
Tb PYK inh = blocks Trypanosoma brucei pyruvate kinase | Q57TT1 | TbPYK enzyme, Kinase-Glo Plus ATP luminescence, 45 min | Potency, µM (series often up to 76.8 µM), most hits filed as inhibitors | 410,000 tested, 0.12% active | AID 624173; note: nearly all actives have a fitted effect of over 50% in size
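TbPYK + substrate in 50 mM TEA pH 7.2, 100 mM KCl, 10 mM MgCl2, 0.05% BSA, 0.01% Tween-20; cpd pinned; ADP 130 uM final; 45 min RT; Kinase-Glo Plus 10 min; luminescence endpoint.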
RE007 growth inh = less growth of the S. pombe RE007 Vpr strain; 360,000 tested, 0.21% active; AID 651644; Potency, µM (titrated, usually from 92.2 µM), usual class: inhibitors; S. pombe RE007 Vpr strain, BacTiter-Glo ATP luminescence, 24 h; active = well fitted falling curve with a large enough effect; inconclusive = small, poorly fitted or top-dose-only effect; inactive = no such curve, though single readings can be large or run the other way; note: nearly all actives have a fitted effect of over 50% in size
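Fission yeast RE007 carrying one integrated HIV-1 vpr copy, seeded at OD 0.01 in PMG+AL medium with 23 nL pinned compound. Grown 24 h at 30 degrees; viability read by BacTiter-Glo luminescence after 5 min.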
Large screens that a line does not name were inactive. In the library only some 3.7% were active in any assay of this set; here they are far more common. Unless noted, calls come from the whole dose curve; as a rule, active = well fitted curve in the direction sought with a large enough effect; inconclusive = small, poorly fitted or top-dose-only effect, or another doubt; inactive = no such curve, though single readings can be large; an effect the other way counts as inactive or inconclusive.

O=C1/C(=C/c2ccc(O)c(O)c2)SC(=S)N1Nc1ccccc1	none
CCOc1ccccc1CNC(=O)CSc1n[nH]c(-c2ccccc2Cl)n1	none (no result: RE007 growth inh)
CCN1C(=O)C(Cc2nc3ccccc3c(=O)n2-c2ccc(OC)cc2)c2cc(C)ccc21 (centres undefined)	none (no result: RE007 growth inh)
CCOC(=O)C(C)CC(C)C(=O)N1CCOCCOCCN(C(=O)C(C)CC(C)C(=O)OCC)CCOCC1 (centres undefined)	none
CC(C)N(Cc1ccccc1)C(=O)CCS(=O)(=O)c1cc2c(cc1Cl)NC(=O)CO2	none (no result: RE007 growth inh)
CNc1ccc(Br)cc(C(=O)/C=C/c2cc(OC)ccc2OC)c1=O	Sm TGR block 3.16µM, FMDV antiviral 20µM
CCCn1c(SCC(=O)c2ccc3c(c2)NC(=O)CO3)nc2ccccc21	Sm TGR block 39.8µM
CC(C)C[C@H](NC(=O)[C@H](Cc1ccccc1)NC(=O)c1cnccn1)B(O)O	none (no result: Sm TGR block, FMDV antiviral, RE007 growth inh)
CCn1cnc2cc(NCc3ccc(N(C)C)cc3)ccc21	Sm TGR block 8.9µM
CCn1c(-c2ccccc2F)nc2cc(NC(C)=O)cc(C(=O)NCc3ncc(C)[nH]3)c21	none (no result: Sm TGR block, Tb PYK inh, RE007 growth inh)
CCCCN(C)CCNC(=O)c1cn(C)c(=O)c2c1c1ccccc1n2C	Sm TGR block 45µM
O=C1OCC2OC(O)C(O)C(O)C2OC(=O)c2cc(O)c(O)c(O)c2-c2c(O)c(O)c3oc(=O)c4c(c(O)c(O)c5oc(=O)c2c3c54)-c2c1cc(O)c(O)c2O (centres undefined)	Sm TGR block 16µM (no result: FMDV antiviral, Tb PYK inh, RE007 growth inh)
c1csc(-c2noc(CN3CCOCC3)n2)c1	none
N#Cc1ccc(NC(=O)COCc2cc(-c3ccc4c(c3)OCO4)on2)cc1	none (no result: RE007 growth inh)
COC(=O)C1=C(C)N(CC2CCCO2)C(=O)/C1=C\c1ccc(O)cc1 (centres undefined)	Sm TGR block 50µM
O=S(=O)(NCCN1CCOCC1)c1ccc2ccccc2c1	none (no result: Sm TGR block)
CCOc1ccc(S(=O)(=O)Nc2cc(SCC(=O)O)c(O)c3ccccc23)cc1	Sm TGR block 7.1µM, FMDV antiviral inconclusive, Tb PYK inh inconclusive
Cc1ccccc1Cn1c2ccccc2c2cnn(CC(=O)NCCCc3ccccc3)c(=O)c21	none (no result: RE007 growth inh)
CCCC(=O)OCCNc1cc(Sc2nc3ccccc3[nH]2)c2nonc2c1[N+](=O)[O-]	Sm TGR block 0.5µM, FMDV antiviral inconclusive
CCc1c(C)c(C#N)c2nc3ccccc3n2c1Nc1c(C)n(C)n(-c2ccccc2)c1=O	none
CCOc1ccccc1N/C(=C(/C(Cl)=C(Cl)Cl)[N+](=O)[O-])n1cncn1	Sm TGR block 6.3µM
O=C(Cn1cncn1)N/N=C/c1ccc(Cl)cc1	none
Cc1ccc(-n2c(O)c(C=NCc3ccco3)c(=O)[nH]c2=S)cc1C	Sm TGR block 10µM
CCOC(=O)[C@]12Cc3cc(Cl)ccc3[C@H]1N(C)C(=O)c1ccccc12	FMDV antiviral inconclusive (no result: Sm TGR block)
Cc1cc2cc(CCNC(=O)c3ccc(Br)o3)c(=O)[nH]c2cc1C	Sm TGR block 35µM
Cc1ccc(CNC(=O)CCS(=O)(=O)c2ccc(Br)s2)o1	Sm TGR block 10µM
COc1ccc(C(=O)/C=C/C(=O)N(Cc2ccccc2)C(C(=O)NC2CCCCC2)c2ccncc2)c(O)c1 (centres undefined)	none
Cc1ccc(NC(=O)C2CCN(c3ncnc4sc(C)c(C)c34)CC2)cc1S(=O)(=O)N(C)C	FMDV antiviral inconclusive
COCCN(CC1CCCN(C2Cc3ccccc3C2)C1)C(=O)CSC (centres undefined)	Sm TGR block 31.6µM
O=C(Nc1ccc(S(=O)(=O)N2CCCCC2c2cccnc2)cc1)c1ccc(Br)cc1 (centres undefined)	FMDV antiviral inconclusive (no result: RE007 growth inh)
CCC(=O)OCCNc1cc(Sc2nccn2C)c2nonc2c1[N+](=O)[O-]	Sm TGR block 0.71µM, FMDV antiviral inconclusive
Cc1nc2ccc(NC(=O)c3ccccc3)cc2c(=O)n1Cc1ccc(F)cc1	FMDV antiviral 28µM (no result: Sm TGR block)
C#CCOCCOCCOCCNc1nc(N2CCN(C(=O)[C@H](CCCCN)n3cc(C(N)[C@H](C)CC)nn3)CC2)nc(N2CCN(C(=O)[C@H](CCC(=O)O)n3cc(C(N)[C@H](C)CC)nn3)CC2)n1 (some centres undefined)	Sm TGR block 16µM
CN(C)CCNc1nc(-c2ccco2)c2c(c1C#N)CC(C)(C)OC2	none
C=CCn1c(=S)[nH]c2scc(-c3ccc(C)o3)c2c1=O	Sm TGR block 35.5µM
Cc1cc(C)c(Cc2c(C)nc3c(C(=O)NCc4ccco4)cnn3c2C)c(C)c1	FMDV antiviral 18µM
Cc1cc(C(=O)CCl)c(C)n1CCc1ccccc1	Sm TGR block 8.91µM, FMDV antiviral 28.2µM
COc1ccc2ccc(O)c(CN(C)CC(=O)Nc3ccccc3C(F)(F)F)c2c1	Sm TGR block 1.8µM
CCS(=O)(=O)N1N=C(c2cccc(NS(C)(=O)=O)c2)CC1c1ccccc1 (centres undefined)	none
Cc1ccccc1NC(=O)CCn1cnc2onc(-c3ccc(F)cc3)c2c1=O	none (no result: RE007 growth inh)
Cc1ccc(CNC(=O)c2cn(C3CCCCC3)c(=O)c3c2c2ccccc2n3C)o1	Sm TGR block 10µM, FMDV antiviral inconclusive
CN(C)CCCN(C(=O)COc1ccccc1)c1nc2ccc(F)cc2s1	none
S=c1[nH]nc(Cc2ccccc2)n1-c1ccc(Cl)cc1	Tb PYK inh 2.8µM
Cc1ccccc1C1(CC(=O)N2CC3(C)CC2CC(C)(C)C3)CC(=O)N(Cc2cccnc2)C1=O (centres undefined)	none (no result: Sm TGR block, Tb PYK inh, RE007 growth inh)
Cc1nc2ccc(Cl)cc2[nH]1	none (no result: Sm TGR block)
CC(C)(C)OC(=O)N1CCN(C(=O)c2nc[nH]c2C(=O)N2CCN(C(=O)OC(C)(C)C)CC2)CC1	none
CC(C)Oc1ccc(Cc2cnc(=S)[nH]c2N)cc1	Sm TGR block 71µM
CN(C)CCCN(C(=O)CCOc1ccccc1)c1nc2ccc(F)cc2s1	Sm TGR block 0.63µM
COc1ccccc1CNC(=O)Nc1ccc2c(c1)N(C)C(=O)c1ccccc1S2	none (no result: RE007 growth inh)
Nc1c(C(=O)N2CCOCC2)sc2nc3c(cc12)CCCC3	FMDV antiviral 11µM, Tb PYK inh inconclusive
Cc1ccc(S(=O)(=O)/N=C2/NC(=O)/C(=C\c3ccco3)S2)cc1	Sm TGR block inconclusive

Bioassay records deposited in PubChem BioAssay by National Center for Advancing Translational Sciences (NCATS).
